Read-out in experiment [1]: sulfotransferase (SULT2A), SULT2A1 (gene 6822)
Description: CLD_SULT2A_24hr: CellzDirect (CLD) Gene Expression Assay for sulfotransferase (SULT2A) at 24 hours (AID 2283694). In short, it runs like this:
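Primary human hepatocytes from two donor preparations were dosed daily with fresh solutions, vehicle 0.2% DMSO. At 24 h, lysates went to quantitative nuclease protection (qNPA) with S1 digestion and chemiluminescent readout. Cytotoxicity was annotated from phase-contrast morphology.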

Read-out in experiment [2]: glucuronosyltransferase (UGT1A1), UGT1A1 (gene 54658)
Description: CLD_UGT1A1_24hr: CellzDirect (CLD) Gene Expression Assay for glucuronosyltransferase (UGT1A1) at 24 hours (AID 2283696). In a few lines: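 Primary human hepatocytes from two donor preparations were dosed (0.2% DMSO vehicle) and harvested at 24 h; UGT1A1 mRNA induction was quantified by chemiluminescent qNPA, fitted as gain relative to DMSO.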

Read-out in experiment [3]: xenobiotic metabolism (CYP1A2), CYP1A2 (gene 1544)
Description: CLD_CYP1A2_48hr: CellzDirect (CLD) Gene Expression Assay for xenobiotic metabolism (CYP1A2) at 48 hours (AID 2283703). In short, it runs like this:
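Primary human hepatocytes from two donor preparations were dosed daily for two days at multiple concentrations in 0.2% DMSO vehicle. CYP1A2 mRNA was measured at 48 hours by chemiluminescent quantitative nuclease protection assay, with gain of signal fitted versus DMSO and cytotoxicity annotated from morphology.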

Read-out in experiment [4]: alkyl and aryl transferase (GSTA2), GSTA2 (gene 2939)
The experiment can be described thus: CLD_GSTA2_48hr: CellzDirect (CLD) Gene Expression Assay for alkyl and aryl transferase (GSTA2) at 48 hours (AID 2283708).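 Also: active means mRNA induction above DMSO vehicle baseline.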 In short, it runs like this: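 Primary human hepatocytes dosed daily for two days (0.2% DMSO vehicle), harvested at 48 h. GSTA2 mRNA induction measured by quantitative nuclease protection assay with chemiluminescent imaging, fitted for gain of signal relative to DMSO.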

Read-out in experiment [5]: glucuronosyltransferase (UGT1A1), UGT1A1 (gene 54658)
Description: CLD_UGT1A1_48hr: CellzDirect (CLD) Gene Expression Assay for glucuronosyltransferase (UGT1A1) at 48 hours (AID 2283709).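 Also: actives increase expression relative to DMSO so potency refers to induction.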 In a few lines: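 Human primary hepatocytes dosed daily for two days (0.2% DMSO vehicle), harvested at 48 h. UGT1A1 mRNA induction measured by quantitative nuclease protection assay with chemiluminescence; gain of signal versus DMSO; cytotoxicity flagged from morphology.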

Read-out in experiment [6]: sulfotransferase (SULT2A), SULT2A1 (gene 6822)
The experiment can be described thus: CLD_SULT2A_48hr: CellzDirect (CLD) Gene Expression Assay for sulfotransferase (SULT2A) at 48 hours (AID 2283710).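 Also: hits raise SULT2A1 transcript above the 0.2% DMSO vehicle baseline.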 In short, it runs like this: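 Primary human hepatocytes (two donor preparations) dosed daily for two days with chemicals at multiple concentrations, vehicle 0.2% DMSO; SULT2A1 mRNA induction at 48 h by quantitative nuclease protection assay, chemiluminescent read-out, fitted for gain of signal versus DMSO.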

Experiment [7] can be described thus: CEETOX_H295R_MTT_cell_viability: Viability Assessment in the CeeTox HT-H295R MTT Assay (AID 2283718; active = hit-call score of the fitted dose curve at least 0.9, where 1 is the maximum; inactive = score below 0.9). In a few lines:
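MTT reduction (0.5 mg/ml, 4 h at 37 C; absorbance at 570 and 650 nm) gave viability as background-corrected percent change versus controls. H295R cells had 48 h forskolin (10 uM) prestimulation, then 48 h chemical exposure at 0.1% DMSO.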

Read-out in experiment [8]: Cytochrome P450 2B6 (Homo sapiens) (UniProt P20813)
The experiment can be described thus: CLD_CYP2B6_48hr: CellzDirect (CLD) Gene Expression Assay for xenobiotic metabolism (CYP2B6) at 48 hours (AID 2283699).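 Also: actives raise transcript level above DMSO so potency reflects induction.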 In short, it runs like this:
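Primary human hepatocytes dosed daily for two days over multiple concentrations, 0.2% DMSO vehicle; CYP2B6 mRNA quantified at 48 h by qNPA chemiluminescence. Induction fitted as gain of signal versus DMSO; cytotoxicity annotated by morphology.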

Read-out in experiment [9]: Broad substrate specificity ATP-binding cassette transporter ABCG2 (Homo sapiens) (UniProt Q9UNQ0)
The experiment can be described thus: CLD_ABCG2_48hr: CellzDirect (CLD) Gene Expression Assay for ABC Transporter (ABCG2) at 48 hours (AID 2283704). In short, it runs like this:
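Primary human hepatocytes from two donors, dosed daily for 2 days, 0.2% DMSO vehicle, several concentrations. ABCG2 mRNA at 48 h by qNPA chemiluminescence, gain fitted versus DMSO; cytotoxicity flagged by morphology.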

Read-out in experiment [10]: organic anion transporter (SLCO1B1), SLCO1B1 (gene 10599)
Description: CLD_SLCO1B1_48hr: CellzDirect (CLD) Gene Expression Assay for organic anion transporter (SLCO1B1) at 48 hours (AID 2283707). In a few lines:
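Primary human hepatocytes from two donor preparations dosed daily for two days with multiple concentrations, 0.2% DMSO vehicle. SLCO1B1 mRNA at 48 h by quantitative nuclease protection assay, chemiluminescence; gain-of-signal fitted versus DMSO.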

Experiment [11] in a line: STM_H9_OrnithineISnorm_perc: Stemina devTOX quickPredict H9 human embryonic stem cell (hESC)-based Assay for Ornithine (ORN) Metabolite Biomarker, Normalized (AID 2283712; active = hit-call score of the fitted dose curve at least 0.9, where 1 is the maximum; inactive = score below 0.9;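 also: ornithine released into spent medium during last day measured by mass spectrometry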). In a few lines:
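H9 human embryonic stem cells kept pluripotent receive test chemical over 72 h, refreshed daily by media exchange. Media from the closing 24 h is deproteinized and analysed by UPLC-HRMS on an amide column; ornithine signal is scaled to labelled standard and vehicle.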

Experiment [12] is described as follows: STM_H9_CystineISnorm_perc: Stemina devTOX quickPredict H9 human embryonic stem cell (hESC)-based Assay for Cystine (CYSS) Metabolite Biomarker, Normalized (AID 2283713; active = hit-call score of the fitted dose curve at least 0.9, where 1 is the maximum; inactive = score below 0.9). In short, it runs like this: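 H9 hESC, pluripotent; compound 72h, re-dosed q24h with medium change. Last-24h medium → 40% acetonitrile deproteinization → UPLC-HRMS. CYSS area / C13-CYSS standard, then % of 0.1% DMSO median.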

Read-out in experiment [13]: alkyl and aryl transferase (GSTA2), GSTA2 (gene 2939)
Description: CLD_GSTA2_24hr: CellzDirect (CLD) Gene Expression Assay for alkyl and aryl transferase (GSTA2) at 24 hours (AID 2283693). In short, it runs like this: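 Primary human hepatocytes (two donor preparations) dosed daily for two days with chemicals at multiple concentrations (vehicle 0.2% DMSO); GSTA2 mRNA at 24 h measured by qNPA chemiluminescence, gain-of-signal versus DMSO.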

Read-out in experiment [14]: Glyceraldehyde-3-phosphate dehydrogenase (Homo sapiens) (UniProt P04406)
Description: CLD_GAPDH_48hr: CellzDirect (CLD) Gene Expression Assay for Baseline Control (Glyceraldehyde 3-phosphate dehydrogenase) at 48 hours (AID 2283706).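 Also: active means higher GAPDH mRNA than DMSO vehicle.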 In short, it runs like this:
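Primary human hepatocytes dosed daily for two days with fresh chemical at multiple concentrations, 0.2% DMSO vehicle; GAPDH mRNA measured at 48 h by quantitative nuclease protection assay with chemiluminescence, fitted upward relative to DMSO as background control.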

Read-out in experiment [15]: xenobiotic metabolism (CYP2C9), CYP2C9 (gene 1559)
Description: CLD_CYP2C9_48hr: CellzDirect (CLD) Gene Expression Assay for xenobiotic metabolism (CYP1A2) at 48 hours (AID 2283701; active = hit-call score of the fitted dose curve at least 0.9, where 1 is the maximum; inactive = score below 0.9). In a few lines:
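Primary human hepatocytes (two donor preparations) dosed daily for two days with test chemicals, 0.2% DMSO vehicle; harvested at 48 h. mRNA induction quantified by qNPA chemiluminescence, fitted for gain of signal against DMSO baseline; cytotoxicity annotated from phase-contrast morphology.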

Read-out in experiment [16]: Cytochrome P450 3A4 (Homo sapiens) (UniProt P08684)
The experiment can be described thus: CLD_CYP3A4_48hr: CellzDirect (CLD) Gene Expression Assay for xenobiotic metabolism (CYP3A4) at 48 hours (AID 2283698). In a few lines: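 Primary human hepatocytes from two donor preparations dosed daily for two days with multiple chemical concentrations, 0.2% DMSO vehicle. CYP3A4 mRNA at 48 h by quantitative nuclease protection assay, chemiluminescence, positive fit versus DMSO; cytotoxicity flagged morphologically.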

Read-out in experiment [17]: ABC Transporter (ABCB1), ABCB1 (gene 5243)
The experiment can be described thus: CLD_ABCB1_48hr: CellzDirect (CLD) Gene Expression Assay for ABC Transporter (ABCB1) at 48 hours (AID 2283695). In short, it runs like this:
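Primary human hepatocytes from two donor preparations dosed daily on two consecutive days with 0.2% DMSO vehicle. Harvest at 48 h. ABCB1 mRNA quantified by qNPA with chemiluminescence and fitted for gain of signal versus DMSO.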

Read-out in experiment [18]: xenobiotic metabolism (CYP1A1), CYP1A1 (gene 1543)
Description: CLD_CYP1A1_48hr: CellzDirect (CLD) Gene Expression Assay for xenobiotic metabolism (CYP1A1) at 48 hours (AID 2283705). In a few lines: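 Primary human hepatocytes from two donors dosed daily for two days at multiple concentrations, 0.2% DMSO vehicle; CYP1A1 mRNA induction at 48 h by qNPA chemiluminescence. Cytotoxicity noted by phase-contrast morphology.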

Experiment [19] in a line: STM_H9_OrnCyssISnorm_ratio: Stemina devTOX quickPredict H9 human embryonic stem cell (hESC)-based Assay for Ornithine (ORN):Cystine (CYSS) Ratio (AID 2283714). In short, it runs like this:
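Steps: H9 hESCs in pluripotent state dosed 72h, medium plus compound renewed every 24h; conditioned medium from the final 24h deproteinized in 40% acetonitrile; ORN and CYSS quantified by UPLC-HRMS with C13 spike-ins; ratio relative to vehicle.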

The source of these data is PubChem BioAssay (EPA / NIEHS).

SMILES strings stand for the structures. Records with an inconclusive call do not appear. Activity calls are given as the source filed them. The calls were made as follows, unless noted: active = hit-call score of the fitted dose curve at least 0.9, where 1 is the maximum; inconclusive = response in the unintended direction; inactive = score below 0.9.

Sequence of Glyceraldehyde-3-phosphate dehydrogenase (Homo sapiens) (P04406 whole entry, looked up): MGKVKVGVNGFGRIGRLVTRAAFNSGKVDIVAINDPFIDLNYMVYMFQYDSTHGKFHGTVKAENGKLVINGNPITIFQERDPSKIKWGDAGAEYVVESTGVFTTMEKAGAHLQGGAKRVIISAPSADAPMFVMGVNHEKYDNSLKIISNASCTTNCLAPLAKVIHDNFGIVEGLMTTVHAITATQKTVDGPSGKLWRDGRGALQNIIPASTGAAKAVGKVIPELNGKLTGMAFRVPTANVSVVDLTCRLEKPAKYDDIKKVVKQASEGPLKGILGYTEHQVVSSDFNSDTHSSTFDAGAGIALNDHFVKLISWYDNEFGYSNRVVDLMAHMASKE
Sequence of Broad substrate specificity ATP-binding cassette transporter ABCG2 (Homo sapiens) (Q9UNQ0 whole entry, looked up): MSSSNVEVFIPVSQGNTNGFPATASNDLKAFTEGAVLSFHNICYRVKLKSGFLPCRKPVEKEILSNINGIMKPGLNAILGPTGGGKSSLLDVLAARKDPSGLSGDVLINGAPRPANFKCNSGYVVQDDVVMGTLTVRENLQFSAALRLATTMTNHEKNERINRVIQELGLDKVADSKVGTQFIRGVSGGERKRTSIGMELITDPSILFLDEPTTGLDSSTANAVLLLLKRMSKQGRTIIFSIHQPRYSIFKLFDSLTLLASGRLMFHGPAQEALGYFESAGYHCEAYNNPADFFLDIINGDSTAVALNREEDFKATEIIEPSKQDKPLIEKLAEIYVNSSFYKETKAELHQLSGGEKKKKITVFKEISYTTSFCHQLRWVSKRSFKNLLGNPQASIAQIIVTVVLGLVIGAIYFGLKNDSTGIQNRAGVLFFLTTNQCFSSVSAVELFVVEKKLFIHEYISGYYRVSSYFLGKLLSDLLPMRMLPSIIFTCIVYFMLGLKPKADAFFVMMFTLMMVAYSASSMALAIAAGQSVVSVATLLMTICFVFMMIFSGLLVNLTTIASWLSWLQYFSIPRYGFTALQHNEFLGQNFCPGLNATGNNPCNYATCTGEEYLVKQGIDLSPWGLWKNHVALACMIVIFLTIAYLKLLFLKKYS
Sequence of Cytochrome P450 3A4 (Homo sapiens) (P08684 whole entry, looked up): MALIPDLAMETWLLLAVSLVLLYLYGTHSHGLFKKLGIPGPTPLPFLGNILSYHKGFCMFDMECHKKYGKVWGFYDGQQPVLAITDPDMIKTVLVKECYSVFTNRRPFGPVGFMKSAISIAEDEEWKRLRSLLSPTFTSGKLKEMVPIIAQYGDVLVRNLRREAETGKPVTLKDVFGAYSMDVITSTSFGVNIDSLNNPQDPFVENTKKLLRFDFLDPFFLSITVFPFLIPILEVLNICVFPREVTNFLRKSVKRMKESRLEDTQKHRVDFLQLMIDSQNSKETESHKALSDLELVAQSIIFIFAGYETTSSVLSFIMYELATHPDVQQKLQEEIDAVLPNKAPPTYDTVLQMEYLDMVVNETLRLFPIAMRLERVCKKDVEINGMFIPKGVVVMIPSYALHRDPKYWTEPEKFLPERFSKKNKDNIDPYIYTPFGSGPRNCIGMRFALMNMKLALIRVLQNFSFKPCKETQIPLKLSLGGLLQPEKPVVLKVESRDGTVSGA

What is called AC50 is the midpoint of the concentration-response curve, whichever way the signal moves. Turning to `C#CC(C)(C)NC(=O)c1cc(Cl)cc(Cl)c1`, the result in experiment [1], in experiment [4] and in [7] was inactive. For the same compound, the AC50 is 1.69 µM (active) in experiment [2], 0.348 µM (active) in experiment [3], 6.38 µM (active) in experiment [5] and 5.38 µM (active) in experiment [6].

On to `Cc1ccn2nc(S(=O)(=O)Nc3c(F)cccc3F)nc2n1`, for which the result in experiment [1], in [2], in experiment [8], in experiment [3], in experiment [9] and in experiment [10] was inactive. Also, the outcome in experiment [5], in [6], in experiment [11], in [12] and in experiment [7] was inactive.

For the compound `CCOP(=O)(NC(C)C)Oc1ccc(SC)c(C)c1` (stereo not drawn), the compound was called inactive in [1], in [5], in [6] and in experiment [7]. In addition, the AC50 in experiment [3] was 5.87 µM (active).

With `CCCSP(=O)(OCC)SCCC`, the compound was classed as inactive in [13], in [1], in [3], in experiment [9], in experiment [14] and in experiment [10]. Besides, the compound was classed as inactive in experiment [5], in experiment [6] and in experiment [7].

With `CCC(CC)Nc1c([N+](=O)[O-])cc(C)c(C)c1[N+](=O)[O-]`, the call in experiment [1], in [14], in [10], in [4], in [5] and in experiment [6] was inactive. The AC50 in experiment [3] was 9.85 µM (active).

As for `C[N+]1(C)CCCCC1`, the call in experiment [8], in [3], in [9], in experiment [14], in [10] and in [4] was inactive. Moreover, the compound was called inactive in [5], in experiment [6], in experiment [11] and in experiment [12]. The AC50 in [15] was 0.0004 µM (active).

Turning to `CCC(=O)Nc1ccc(Cl)c(Cl)c1`, the compound was called inactive in [1], in experiment [16], in experiment [5] and in experiment [7]. Also, the AC50 in experiment [3] is 4.67 µM (active).

With `CNc1cnn(-c2cccc(C(F)(F)F)c2)c(=O)c1Cl`, the compound was classed as inactive in experiment [1], in experiment [17], in experiment [2], in experiment [5], in [6] and in [11]. Further, the outcome in experiment [12], in experiment [19] and in [7] was inactive. Also, the AC50 in [3] is 5.39 µM (active); in experiment [18], 5.37 µM (active).

For the compound `CSc1nnc(C(C)(C)C)c(=O)n1N`, the call in experiment [1], in experiment [14], in experiment [5], in experiment [12] and in experiment [7] was inactive. Moreover, the AC50 in experiment [3] was 2.97 µM (active); in [11] it was 0.0961 µM (active).
